Results reported in PubChem BioAssay (NCI).
Where “and” joins values, the source holds several entries; their conditions need not be identical. Identical values can stand only once. The panel holds about 83,000 compounds, 20% with a hit somewhere; the sample as a whole holds those more often.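 The test compound was applied at a single concentration to cells in 96-well plates for 48 hours, and percent growth was recorded.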 Where a structure was tested more than once in an assay, its records may differ in their call. Calls of active or inactive are those of the source. The calls were made as follows: active = growth percent below 10; inactive = the rest.

Legend:
Test in all cases: NCI-60 one-dose screen, 48 h (100 = growth as untreated, 0 = no growth, -100 = all killed)
BT-549 breast = conditions: 10 µM
MDA-MB-435 melanoma = conditions: 10 µM
SW-620 colon = conditions: 10 µM
MCF7 breast = tested on: MCF7 breast
HCT-116 colon = conditions: 10 µM
HCC-2998 colon = conditions: 10 µM
KM12 colon = conditions: 10 µM
T-47D breast = conditions: 10 µM

| SMILES | growth (BT-549 breast) | growth (MDA-MB-435 melanoma) | growth (SW-620 colon) | growth (MCF7 breast; 10 µM) | growth (HCT-116 colon) | growth (HCC-2998 colon) | growth (KM12 colon) | growth (T-47D breast) | growth (MCF7 breast; 100 µM) |
| --- | --- | --- | --- | --- | --- | --- | --- | --- | --- |
| C#CCN(Cc1ccc2nc(N)[nH]c(=O)c2c1)c1ccc(C(=O)NC(CCC(=O)O)C(=O)O)cc1 (stereo not given) | 76.9% (inactive) | 90.7% (inactive) | 61.8% (inactive) | 22.4% (inactive) | 45.7% (inactive) | 31.6% (inactive) | 70.2% (inactive) | – | – |
| Cc1cc(N(CCOS(C)(=O)=O)CCOS(C)(=O)=O)ccc1C=Nc1ccc(-c2nc(Cc3ccccc3)sc2C)cc1 | 52.8% (inactive) | 63.2% (inactive) | 61.6% (inactive) | 36.8% (inactive) | 63.4% (inactive) | -28.3% (active) | 68.7% (inactive) | 20.5% (inactive) | – |
| Cc1ccc(Sc2ccccc2N)cc1 | 89.8% (inactive) | 120% (inactive) | 58.3% (inactive) | 53.7% (inactive) | 55.8% (inactive) | 132% (inactive) | 102% (inactive) | 99.8% (inactive) | – |
| COc1ccc(C(=O)C(CN(C)C)CN(C)C)cc1 | 112% (inactive) | 36.8% (inactive) | -80.5% (active) | 14.3% (inactive) | 4.91% (active) | 109% (inactive) | 108% (inactive) | 9.04% (active) | – |
| O=[N+]([O-])c1cc[n+]([O-])cc1 | 92.4% (inactive) | 112% (inactive) | 99.3% (inactive) | 97.6% (inactive) | 107% (inactive) | 97% (inactive) | 104% (inactive) | 120% (inactive) | – |
| CN(C)CCOC1(Cc2ccc(Cl)cc2Cl)CCC(C(C)(C)C)CC1 (stereo not given) | 58.8% (inactive) and 24% (inactive) | 11% (inactive) and -57.6% (active) | -51.8% (active) and -57.6% (active) | -46.4% (active) and -87.7% (active) | 13.2% (inactive) and -81.3% (active) | -92.9% (active) and -95.5% (active) | 20.2% (inactive) and -46.6% (active) | -21.2% (active) and -41.1% (active) | – |
| C=C1C(=O)OC2CC1C(OC(C)=O)C/C(C)=C/CC/C(C)=C\CCC2(C)O (stereo not given) | -83.9% (active) | 18.6% (inactive) | 1.39% (active) | 10.6% (inactive) | -64.7% (active) | -51.2% (active) | 23.2% (inactive) | 4.13% (active) | -90.9% (active) |
| CC1=CC(=C(c2ccc(N)cc2)c2ccc(N)cc2)C=CC1=N | 5.57% (active) and 81.8% (inactive) | 13.6% (inactive) and 24% (inactive) | 17.2% (inactive) and 39.1% (inactive) | 9.83% (active) and 19.6% (inactive) | 14% (inactive) and 11.5% (inactive) | 21.1% (inactive) and 48.1% (inactive) | 0.202% (active) and 9.48% (active) | 3.11% (active) and 11.3% (inactive) | – |
| COc1cc([C@@H]2c3cc4c(cc3[C@@H](Nc3ccc(NC(=O)c5cc([N+](=O)[O-])cn5C)cc3)[C@H]3COC(=O)[C@H]23)OCO4)cc(OC)c1O | – | – | – | – | – | – | – | – | 5.63% (active) |
